Experimental data reported in the supplement of paper PMC11732987, “Enantioselective OTUD7B fragment discovery through chemoproteomics screening and high-throughput optimisation” (Communications Chemistry, 2025).

What was measured:
Assay in all cases: log2 ratio of Biotin-Ahx-Ub-VS probe labelling (fragment/DMSO); higher = less target engagement (more negative = stronger competition), active = hit call of the paper (q ≤ 0.05, log2 ratio ≤ -1)
Conditions in all cases: compound concentration: 200 uM; treatment time: 3 h
USP19 = biological target: T1, USP19 (UniProt O94966)
T1 sequence (whole entry): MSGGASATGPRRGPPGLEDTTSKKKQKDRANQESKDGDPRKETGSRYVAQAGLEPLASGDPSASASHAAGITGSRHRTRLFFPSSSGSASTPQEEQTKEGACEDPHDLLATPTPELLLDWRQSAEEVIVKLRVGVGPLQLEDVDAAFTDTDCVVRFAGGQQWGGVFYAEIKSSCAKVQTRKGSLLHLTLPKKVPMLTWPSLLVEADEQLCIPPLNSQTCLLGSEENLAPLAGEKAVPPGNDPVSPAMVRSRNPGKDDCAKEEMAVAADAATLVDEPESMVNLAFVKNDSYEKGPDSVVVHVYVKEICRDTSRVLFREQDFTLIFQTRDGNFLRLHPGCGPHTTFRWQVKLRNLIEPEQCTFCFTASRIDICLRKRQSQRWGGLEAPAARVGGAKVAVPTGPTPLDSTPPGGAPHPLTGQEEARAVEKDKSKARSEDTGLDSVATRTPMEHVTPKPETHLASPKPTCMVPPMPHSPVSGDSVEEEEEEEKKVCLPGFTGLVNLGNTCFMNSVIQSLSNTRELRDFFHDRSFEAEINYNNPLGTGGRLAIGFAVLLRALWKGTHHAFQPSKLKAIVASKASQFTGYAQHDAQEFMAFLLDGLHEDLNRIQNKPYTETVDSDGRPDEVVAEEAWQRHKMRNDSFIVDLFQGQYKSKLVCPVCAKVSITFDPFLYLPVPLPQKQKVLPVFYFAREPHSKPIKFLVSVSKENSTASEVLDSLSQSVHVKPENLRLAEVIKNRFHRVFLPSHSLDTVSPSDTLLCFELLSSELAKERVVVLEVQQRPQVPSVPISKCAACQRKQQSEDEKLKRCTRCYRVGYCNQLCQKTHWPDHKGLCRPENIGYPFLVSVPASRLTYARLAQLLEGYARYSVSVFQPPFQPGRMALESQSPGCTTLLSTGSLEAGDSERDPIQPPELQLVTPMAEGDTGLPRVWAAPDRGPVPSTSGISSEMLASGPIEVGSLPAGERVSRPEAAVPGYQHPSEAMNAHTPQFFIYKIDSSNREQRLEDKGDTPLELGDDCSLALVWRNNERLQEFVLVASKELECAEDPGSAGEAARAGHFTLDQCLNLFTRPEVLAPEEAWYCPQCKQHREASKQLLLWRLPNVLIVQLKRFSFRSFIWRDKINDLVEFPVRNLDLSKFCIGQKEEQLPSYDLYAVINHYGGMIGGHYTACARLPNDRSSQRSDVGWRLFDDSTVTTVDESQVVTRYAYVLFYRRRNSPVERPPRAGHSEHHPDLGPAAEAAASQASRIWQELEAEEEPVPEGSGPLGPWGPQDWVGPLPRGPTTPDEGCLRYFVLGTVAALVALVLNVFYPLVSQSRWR
In short: (§1)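 Average log2 ratios of fragment over vehicle were obtained by unpaired t-test from global-median-normalised Spectronaut label-free quantities. Proteins with ≥2 unique peptides were included. HEK293T lysate (495 µg per sample) was treated in triplicate with fragment at 200 µM or vehicle for 3 h, then with Biotin-Ahx-Ub-VS at 0.5 µM final for 1 h, and labelled DUBs were NeutrAvidin-enriched and run by diaPASEF LC-MS/MS.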

USP24 = USP24 (UniProt Q9UPU5)
USP24, sequence (Q9UPU5 whole entry): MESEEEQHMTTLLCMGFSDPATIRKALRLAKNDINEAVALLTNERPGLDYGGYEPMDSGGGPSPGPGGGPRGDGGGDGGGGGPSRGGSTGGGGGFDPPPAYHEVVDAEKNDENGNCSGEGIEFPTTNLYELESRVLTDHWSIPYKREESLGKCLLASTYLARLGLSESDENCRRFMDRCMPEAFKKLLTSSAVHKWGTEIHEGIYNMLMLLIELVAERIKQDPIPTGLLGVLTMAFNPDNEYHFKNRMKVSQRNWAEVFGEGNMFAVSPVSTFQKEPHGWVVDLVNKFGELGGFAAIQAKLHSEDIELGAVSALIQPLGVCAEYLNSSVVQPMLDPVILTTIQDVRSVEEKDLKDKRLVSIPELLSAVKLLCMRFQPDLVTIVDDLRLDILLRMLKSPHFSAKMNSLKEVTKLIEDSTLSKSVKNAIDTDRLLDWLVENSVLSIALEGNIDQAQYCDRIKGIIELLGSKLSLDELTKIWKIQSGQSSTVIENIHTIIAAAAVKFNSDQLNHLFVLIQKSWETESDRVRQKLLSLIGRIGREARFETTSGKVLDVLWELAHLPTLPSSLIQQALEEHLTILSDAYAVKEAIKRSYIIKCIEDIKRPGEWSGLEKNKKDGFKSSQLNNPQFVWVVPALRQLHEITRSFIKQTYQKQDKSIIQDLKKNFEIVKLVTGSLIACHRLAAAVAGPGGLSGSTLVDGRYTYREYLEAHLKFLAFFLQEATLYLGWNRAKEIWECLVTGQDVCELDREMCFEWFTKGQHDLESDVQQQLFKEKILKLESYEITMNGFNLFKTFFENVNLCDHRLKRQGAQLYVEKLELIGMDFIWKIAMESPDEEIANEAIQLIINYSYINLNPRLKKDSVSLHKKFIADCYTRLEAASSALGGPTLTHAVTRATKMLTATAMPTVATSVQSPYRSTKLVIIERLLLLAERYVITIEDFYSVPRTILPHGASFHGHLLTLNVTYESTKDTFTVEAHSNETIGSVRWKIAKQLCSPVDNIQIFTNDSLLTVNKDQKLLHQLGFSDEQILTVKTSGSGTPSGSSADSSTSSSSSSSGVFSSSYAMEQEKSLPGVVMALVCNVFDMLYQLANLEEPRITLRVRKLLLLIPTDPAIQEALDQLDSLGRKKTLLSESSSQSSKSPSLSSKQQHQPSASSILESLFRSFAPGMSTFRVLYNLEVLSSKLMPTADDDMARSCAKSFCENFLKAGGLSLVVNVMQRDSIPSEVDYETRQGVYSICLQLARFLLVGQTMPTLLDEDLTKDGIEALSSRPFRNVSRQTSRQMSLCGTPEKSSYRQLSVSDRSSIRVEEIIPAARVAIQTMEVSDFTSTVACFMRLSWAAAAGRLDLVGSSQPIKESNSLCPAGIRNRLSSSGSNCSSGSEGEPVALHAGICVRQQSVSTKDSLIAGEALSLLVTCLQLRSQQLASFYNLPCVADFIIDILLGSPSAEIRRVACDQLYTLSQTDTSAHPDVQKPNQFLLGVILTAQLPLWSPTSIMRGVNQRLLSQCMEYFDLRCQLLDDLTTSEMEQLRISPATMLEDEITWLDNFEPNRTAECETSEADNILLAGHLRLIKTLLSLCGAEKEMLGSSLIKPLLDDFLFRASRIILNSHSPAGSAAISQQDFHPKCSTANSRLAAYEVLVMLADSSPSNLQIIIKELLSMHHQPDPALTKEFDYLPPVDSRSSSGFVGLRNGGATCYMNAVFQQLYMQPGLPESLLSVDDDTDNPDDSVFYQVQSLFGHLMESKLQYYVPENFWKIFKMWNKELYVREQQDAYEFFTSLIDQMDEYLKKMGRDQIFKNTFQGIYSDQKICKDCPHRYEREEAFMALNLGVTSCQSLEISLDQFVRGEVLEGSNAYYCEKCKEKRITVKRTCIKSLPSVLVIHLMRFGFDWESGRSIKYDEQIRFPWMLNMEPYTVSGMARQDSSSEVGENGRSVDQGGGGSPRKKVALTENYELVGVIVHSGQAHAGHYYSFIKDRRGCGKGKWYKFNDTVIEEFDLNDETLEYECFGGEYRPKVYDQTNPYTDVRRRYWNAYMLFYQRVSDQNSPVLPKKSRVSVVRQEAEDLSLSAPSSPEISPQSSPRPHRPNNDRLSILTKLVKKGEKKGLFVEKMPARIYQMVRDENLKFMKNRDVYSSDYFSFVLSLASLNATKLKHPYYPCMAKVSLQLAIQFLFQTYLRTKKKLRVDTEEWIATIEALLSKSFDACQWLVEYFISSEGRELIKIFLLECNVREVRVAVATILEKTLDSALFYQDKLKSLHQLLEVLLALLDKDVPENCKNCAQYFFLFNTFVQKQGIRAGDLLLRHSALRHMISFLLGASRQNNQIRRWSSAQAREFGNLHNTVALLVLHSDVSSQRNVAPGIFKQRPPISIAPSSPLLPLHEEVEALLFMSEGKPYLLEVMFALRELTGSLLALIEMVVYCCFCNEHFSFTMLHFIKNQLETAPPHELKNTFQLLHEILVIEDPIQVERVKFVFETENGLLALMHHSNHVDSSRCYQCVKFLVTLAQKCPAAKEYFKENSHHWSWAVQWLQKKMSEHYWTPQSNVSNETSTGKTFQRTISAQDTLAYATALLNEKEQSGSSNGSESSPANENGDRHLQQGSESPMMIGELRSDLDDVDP
In short: as §1

USP25 = biological target: T2, USP25 (UniProt Q9UHP3)
T2 sequence (whole entry): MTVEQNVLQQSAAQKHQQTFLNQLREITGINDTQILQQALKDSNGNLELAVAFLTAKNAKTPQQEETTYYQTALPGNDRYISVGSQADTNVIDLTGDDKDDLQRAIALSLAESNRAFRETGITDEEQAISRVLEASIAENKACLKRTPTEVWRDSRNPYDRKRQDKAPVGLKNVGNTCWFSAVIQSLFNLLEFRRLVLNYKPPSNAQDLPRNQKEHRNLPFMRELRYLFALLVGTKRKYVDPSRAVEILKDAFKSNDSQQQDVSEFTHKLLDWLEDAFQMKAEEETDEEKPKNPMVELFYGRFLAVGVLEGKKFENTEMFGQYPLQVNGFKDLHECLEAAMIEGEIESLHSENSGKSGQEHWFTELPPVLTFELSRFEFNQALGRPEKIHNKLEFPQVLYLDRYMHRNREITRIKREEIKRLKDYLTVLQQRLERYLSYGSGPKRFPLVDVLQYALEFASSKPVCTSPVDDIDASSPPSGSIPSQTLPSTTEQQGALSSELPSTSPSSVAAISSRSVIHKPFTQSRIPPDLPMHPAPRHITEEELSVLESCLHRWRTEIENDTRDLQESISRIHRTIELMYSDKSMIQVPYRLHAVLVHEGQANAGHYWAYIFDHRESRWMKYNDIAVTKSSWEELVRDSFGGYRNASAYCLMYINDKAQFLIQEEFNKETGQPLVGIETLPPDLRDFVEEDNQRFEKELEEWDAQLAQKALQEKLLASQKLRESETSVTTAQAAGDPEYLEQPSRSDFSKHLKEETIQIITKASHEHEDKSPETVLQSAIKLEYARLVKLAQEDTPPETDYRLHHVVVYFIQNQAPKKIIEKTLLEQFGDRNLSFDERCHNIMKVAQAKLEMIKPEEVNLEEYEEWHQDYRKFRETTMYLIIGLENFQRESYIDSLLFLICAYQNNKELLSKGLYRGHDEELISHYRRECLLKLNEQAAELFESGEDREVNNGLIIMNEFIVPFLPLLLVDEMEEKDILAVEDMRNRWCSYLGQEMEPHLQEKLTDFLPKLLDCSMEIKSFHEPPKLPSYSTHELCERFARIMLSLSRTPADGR
In short: as §1

USP28 = biological target: T3, USP28 (UniProt Q96RU2)
T3 sequence (whole entry): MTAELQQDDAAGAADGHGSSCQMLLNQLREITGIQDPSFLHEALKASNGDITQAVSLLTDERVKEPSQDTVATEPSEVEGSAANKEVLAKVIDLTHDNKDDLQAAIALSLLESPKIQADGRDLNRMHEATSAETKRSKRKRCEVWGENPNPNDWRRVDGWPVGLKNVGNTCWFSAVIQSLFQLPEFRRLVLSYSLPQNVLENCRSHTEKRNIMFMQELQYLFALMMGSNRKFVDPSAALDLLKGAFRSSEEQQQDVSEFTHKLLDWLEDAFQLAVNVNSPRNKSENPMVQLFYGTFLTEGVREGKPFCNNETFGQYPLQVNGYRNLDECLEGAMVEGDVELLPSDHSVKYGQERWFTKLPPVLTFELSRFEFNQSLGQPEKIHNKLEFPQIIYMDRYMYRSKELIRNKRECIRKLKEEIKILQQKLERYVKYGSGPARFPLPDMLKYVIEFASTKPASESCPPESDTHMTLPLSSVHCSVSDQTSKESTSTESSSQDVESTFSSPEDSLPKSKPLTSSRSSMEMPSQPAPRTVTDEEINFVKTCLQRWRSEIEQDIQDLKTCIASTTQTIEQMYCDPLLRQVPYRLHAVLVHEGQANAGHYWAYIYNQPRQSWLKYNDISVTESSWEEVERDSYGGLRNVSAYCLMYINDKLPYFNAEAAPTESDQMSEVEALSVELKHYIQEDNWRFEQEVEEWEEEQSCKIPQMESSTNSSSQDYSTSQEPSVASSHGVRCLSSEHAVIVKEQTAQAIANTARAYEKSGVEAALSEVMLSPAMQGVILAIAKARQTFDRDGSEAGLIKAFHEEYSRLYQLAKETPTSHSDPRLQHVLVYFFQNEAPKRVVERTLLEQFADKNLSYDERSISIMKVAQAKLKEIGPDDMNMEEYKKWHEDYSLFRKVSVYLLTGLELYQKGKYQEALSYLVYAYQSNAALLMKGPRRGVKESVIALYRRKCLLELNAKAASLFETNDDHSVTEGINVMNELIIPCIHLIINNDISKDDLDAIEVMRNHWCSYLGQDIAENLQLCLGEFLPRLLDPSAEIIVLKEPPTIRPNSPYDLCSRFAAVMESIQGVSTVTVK
In short: as §1

Measured: log2 ratio of Biotin-Ahx-Ub-VS probe labelling

Cl.O=C(CCl)N1CCCC(c2ncc[nH]2)C1 (centres undefined)
inactive: USP19 -0.0532 | USP24 -0.108 | USP25 -0.511 | USP28 -0.212
